From PubChem BioAssay (Tox21) come the findings set out here.

Activity calls are given as the source filed them. The call rests on the fitted dose curve; in most records, active means well fitted curve in the direction sought with a large enough effect in the repeat runs; inconclusive means weak or mixed curves; inactive means flat fitted curve, though single readings scatter.
On the % scale 0 is the no-effect control and ±100 the full control effect.

The experiment is described as follows: qHTS assay to test for compound auto fluorescence at 535 nm (green) in HEK293 cells (AID 720680). To be noted: green autofluorescence 485/535 nm; series mostly up to 91.3 µM; fluorescence, % of fluorescein: at the top concentration. From the text:
U.S. Tox21 Program National Center for Advancing Translational Sciences [NCATS] NIH Chemical Genomics Center [NCGC] U.S. Environmental Protection Agency [EPA] National Institutes of Environmental Health Sciences [NIEHS] National Toxicology Program [NTP] U.S. Food and Drug Administration [FDA] Tox21 Assay Overview: Compound auto fluorescence often interferes with screening of the compound library against various biological targets and signaling pathways. Some of these compounds may have fluorophoric properties. Such properties may interfere with the assay outputs resulting in false positives and/or negatives. To decrease such complications and ensure the compound activities are relevant in terms of biological response, the Tox21 10K compound library was screened for auto fluorescence. From the fluorophores used as reporter signals in our screening assays, the auto fluorescence equivalencies of compounds against three fluorophores have been evaluated: Triamterene, Fluorescein and Rose Bengal sodium for blue, green and red fluorescence, respectively. The fluorescence intensities were measured using Excitation/Emission wavelengths at 405/460nm, 485/535nm and 540/590nm for blue, green and red labels, respectively. This assay includes the green fluorescence data.
Tox21 Assay Protocol Summary: 2,000 HEK293 cells in 5 uL of culture medium containing 10% dialyzed FBS per well were dispensed into black wall/clear bottom 1536-well plates using a Multidrop Combi Dispenser (Thermo Scientific). The assay plates were incubated for 4-5 hr at 37C to allow cell attachment to the well bottom, followed by the transfer of 23 nL compound or DMSO vehicle by a pintool work station (Kalypsys, San Diego, CA). After the assay plates were incubated overnight at 37C and 5% CO2, fluorescence intensities in the assay plates were measured by an Envision (PerkinElmer, Shelton, CT) plate reader using three labels for measuring blue, green and red fluorescence at […] 460, 535 and 590nm respectively.
In general terms: Quantitative high-throughput screening tests each substance at several concentrations.
As for `Clc1cccc(C(c2ccc3nc[nH]c3c2)n2ccnc2)c1` (stereo not given), the “fluorescence, % of fluorescein” value was 0.0107% [at 46 µM] (inactive).

`CC(C)=CCC/C(C)=C/C=N/O`: the “fluorescence, % of fluorescein” value was 0.0346% (inactive).

Take `C=C(C)C(=O)OCCCCCCCCCCOC(=O)C(=C)C`: the “fluorescence, % of fluorescein” value is -0.051% (inactive).

On to `CC(C)C[C@H](NC(=O)[C@H](Cc1ccccc1)NC(=O)c1cnccn1)B(O)O`, for which the compound was called inactive.

For `COc1ccc(C(=O)Nc2ccccc2)cc1[N+](=O)[O-]`, the “fluorescence, % of fluorescein” value is 0.0609% (inactive).

In the case of `CCc1ccc(C(=O)C(C)CN2CCCCC2)cc1` (stereo not given), the “fluorescence, % of fluorescein” value was 0.0523% [at 46 µM] (inactive).

`CCOc1ccccc1O`: the “fluorescence, % of fluorescein” value is -0.0098% (inactive).

As to `CCCC(=O)OCCC(C)C`, the “fluorescence, % of fluorescein” value is -0.0979% (inactive).

As for `CC(=O)CC/C=C(\C)CC/C=C(\C)CC/C=C(\C)CCC=C(C)C`, the “fluorescence, % of fluorescein” value is 0.0232% [at 46 µM] (inactive).

As for `NC(=O)c1cc[n+](CC2=C(C(=O)[O-])N3C(=O)[C@@H](NC(=O)Cc4cccs4)[C@H]3SC2)cc1`, the fluorescence, % of fluorescein is 0.0094% [at 18.6 µM] (inactive).

For the compound `O=C(O)c1ccncc1`, the “fluorescence, % of fluorescein” value is 0.0023% [at 95.7 µM] (inactive).

On to `CC/C=C/CCO`, for which the “fluorescence, % of fluorescein” value is 0.0029% [at 95.7 µM] (inactive).

As for `CC(=O)Oc1cccc2c1C(=O)c1c(OC(C)=O)cc(C(=O)O)cc1C2=O`, the “fluorescence, % of fluorescein” value is -0.406% [at 46 µM] (inactive).

As to `NCCOCCOCCN`, the “fluorescence, % of fluorescein” value is 0.0204% (inactive).

In the case of `OCCc1ccncc1`, the “fluorescence, % of fluorescein” value is 0.0231% (inactive).

For the compound `Cc1cc(C)n(CO)n1`, the “fluorescence, % of fluorescein” value was -0.0844% (inactive).

`CC1=C(C)C(=O)C(CCCCC#CCCCC#CCO)=C(C)C1=O`: the “fluorescence, % of fluorescein” value is 0.0511% [at 46 µM] (inactive).

Regarding `CCC(CC)C(=O)O`, the “fluorescence, % of fluorescein” value was 0.0065% (inactive).

For the compound `O=S(=O)(O)c1cc(Cl)c(Cl)cc1Cl`, the “fluorescence, % of fluorescein” value is 0.0212% (inactive).

For the compound `CCCCCCCCOCCCN`, the “fluorescence, % of fluorescein” value is -0.0014% (inactive).

Consider `CCOC(OCC)OCC`, for which the “fluorescence, % of fluorescein” value is -0.149% (inactive).

In the case of `CCCCCCOC(=O)c1ccccc1`, the “fluorescence, % of fluorescein” value is 0.0456% (inactive).

Take `Cc1c(Cl)cccc1Nc1ccccc1C(=O)O`: the “fluorescence, % of fluorescein” value is -0.0433% [at 46 µM] (inactive).

For `CCCCCCCCC(=O)OCC(C)OC(=O)CCCCCCCC` (stereo not given), the “fluorescence, % of fluorescein” value is 0.0357% [at 95.7 µM] (inactive).

In the case of `Nc1ccc(F)cc1F`, the “fluorescence, % of fluorescein” value was -0.239% [at 95.7 µM] (inactive).

As to `O=[N+]([O-])c1cccc(I)c1`, the “fluorescence, % of fluorescein” value is 0.0176% (inactive).

Consider `CO[C@@H]1[C@@H](O[C@@H]2O[C@H](C)[C@@H](O[C@H]3C[C@@](C)(O)[C@@H](O)[C@H](C)O3)[C@H](N(C)C)[C@H]2O)[C@@H](CC=O)C[C@@H](C)[C@@H](O[C@@H]2CC[C@H](N(C)C)[C@@H](C)O2)/C=C/C=C/C[C@@H](C)OC(=O)C[C@H]1OC(C)=O`, for which the “fluorescence, % of fluorescein” value is 0.0043% [at 46 µM] (inactive).

`Cc1cc(SC2=C(O)C[C@@](CCc3ccc(N)cc3)(C(C)C)OC2=O)c(C(C)(C)C)cc1CO`: the “fluorescence, % of fluorescein” value was -0.0382% (inactive).

Consider `C=Cc1ccc(C=C)cc1`, for which the “fluorescence, % of fluorescein” value was -0.0389% [at 95.7 µM] (inactive).

Take `CCOc1cc(OCC)c(C(C)=O)cc1OCC`: the “fluorescence, % of fluorescein” value is 0.0231% (inactive).

For the compound `CC(CCl)OC(C)CCl` (stereo not given), the “fluorescence, % of fluorescein” value is -0.157% (inactive).

`CC(=O)Nc1cccc(N)c1`: the “fluorescence, % of fluorescein” value is -0.233% [at 95.7 µM] (inactive).

As to `c1ccc(CN(Cc2ccccc2)Cc2ccccc2)cc1`, the “fluorescence, % of fluorescein” value was -0.0149% (inactive).

With `O=C1c2ccccc2C(=O)c2c1ccc(O)c2O`, the “fluorescence, % of fluorescein” value was -0.0691% [at 46 µM] (inactive).

In the case of `CCCCCCCCCCCCSCCOCCO`, the “fluorescence, % of fluorescein” value was 0.0083% [at 46 µM] (inactive).

As for `NC(=O)c1ccccc1C(N)=O`, the “fluorescence, % of fluorescein” value is 0.0103% (inactive).

On to `O=C(NC1CCN(CCc2c[nH]c3ccccc23)CC1)c1ccccc1`, for which the “fluorescence, % of fluorescein” value was 0.0302% [at 46 µM] (inactive).

For `CCCC(=O)OCc1ccccc1`, the “fluorescence, % of fluorescein” value is -0.0182% (inactive).

As for `O=Cc1ccc([N+](=O)[O-])cc1`, the “fluorescence, % of fluorescein” value is -0.0265% (inactive).

On to `CCCCCCCCCCCCCCCCCCCl`, for which the fluorescence, % of fluorescein was -0.0209% [at 3.72 µM] (inactive).
